High-throughput results as filed in PubChem.
In the library only some 19% were active in any assay of this set; here they are far more common.
ELG1 DNA repair: inhibitors of ELG1-dependent DNA repair in HEK293T cells; HEK293T ELG1-luciferase reporter, luminescence, 16 h; DNA damage induced by 5-fluorouridine; Potency, µM (series often up to 46.1 µM), for the others: top-dose activity change, negative = inhibition, hits mostly inhibitors; hit rate 2.3% among 330,000; AID 504467; also: potency is read from the fitted curve at half-maximal effect; nearly all actives have a fitted effect of over 55% in size
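HEK293T cells expressing luciferase-tagged ELG1 (2,000/well) received 5-Fluorouridine plus compound or DMSO for 16 hr at 37 °C. Luciferase was read by ONE-Glo luminescence after 30 min at room temperature.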
DT40 TDP1 no CPT: qHTS for Inhibitors of human tyrosyl-DNA phosphodiesterase 1 (TDP1): qHTS in cells in absence of CPT; Potency, µM (doses to about 46.2 µM), for inactives: top-dose activity change, negative = growth inhibition, usual class: inhibitors; hit rate 15% among 420,000; AID 686978, 2013; DT40 Tdp1-/- hTDP1 cells, no CPT, ATP luminescence, 48 h; also: potency is read from the fitted curve at half-maximal effect; nearly all actives have a fitted effect of over 55% in size
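Chicken DT40 Tdp1-/- cells stably complemented with human TDP1 were seeded at 400 cells/well with DMSO in place of 20 nM camptothecin. After compound pinning, cells grew at least 48 hr at 37 °C; viability read by CellTiter-Glo luminescence.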
IL-1B inflam inh: blocks inflammasome-driven IL-1 beta release; THP-1 LPS/ATP IL-1B secretion, AlphaLISA, 16 h; stronger effect = lower value; hit rate 4.7% among 360,000; activity change, % at 57.5 µM; in the data active = activity change below about -50%; inconclusive = mostly about -30% to -49%
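Secreted IL-1B measured by AlphaLISA bead assay after 16 h compound exposure of THP-1 cells; compounds (final up to 57.5 uM) added 1 h before LPS (250 ng/mL) and ATP (1.25 mM) stimulation; lower signal means less secretion.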
TDP1 cell CPT: growth inhibition of DT40 Tdp1-/-;hTDP1 cells with camptothecin (screen for TDP1 inhibitors); chicken DT40 Tdp1-/-;hTDP1 cells + 20 nM CPT, ATP luminescence, 48 h; Potency, µM (titrated, usually from 46.2 µM), inactives show top-dose activity change, negative = growth inhibition, usual class: inhibitors; hit rate 12% among 420,000; also: potency is read from the fitted curve at half-maximal effect; nearly all actives have a fitted effect of over 55% in size
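Chicken DT40 Tdp1-/- cells stably complemented with human TDP1 were seeded at 400 cells/well in medium containing 20 nM camptothecin, exposed to pin-transferred compounds, and grown at 37 °C for at least 48 hr. Viability was read as ATP luminescence.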
HT1080 IDH1KD tx: HT-1080 IDH1 knockdown cell toxicity (counter line). Potency, µM (highest dose often 46.1 µM), without a hit: at the highest dose activity, negative = toxicity, hits mostly cytotoxic. hit rate 2% among 360,000. HT-1080 IDH1 knockdown viability, ATP luminescence, 48 h;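 also: potency is read from the fitted curve at half-maximal effect; 0% = DMSO wells and -100% = cell-free medium wells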
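Cytotoxicity counter-line: IDH1KD HT-1080, 48 h, CellTiter-Glo. Curves classed by r2, magnitude and activity.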
HT1080NT lethal: kills 2HG-producing HT-1080-NT fibrosarcoma cells; Potency, µM (highest dose often 46.1 µM), for the others: at the top dose activity, negative = less viability, most hits filed as cytotoxic; HT-1080-NT fibrosarcoma viability, CellTiter-Glo ATP luminescence, 48 h; hit rate 1.6% among 360,000;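 also: NT is the 2HG producing partner of a matched IDH1 knockdown line; potency is read from the fitted curve at half-maximal effect; 0% = DMSO-treated cells and -100% = media-only wells without cells; nearly all actives have a fitted effect of over 55% in size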
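750 cells/well, RPMI + 5% FBS; 2 h settle, compound pin-transfer, 48 h at 37 degrees C. CellTiter-Glo 10 min RT, luminescence. Normalized to DMSO and media-only wells.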
Active calls of the source: *; ? = inconclusive; . = not tested or not shown; [ ] = another dose, or the depositor's remark. Unless noted, calls follow the shape of the dose curve; as a rule, active = well fitted curve in the direction sought with a large enough effect; inconclusive = small, poorly fitted or top-dose-only effect, or another doubt; inactive = no such curve, though single readings can be large; an effect the other way counts as inactive or inconclusive. Unless noted, % is scaled to controls: 0 for no effect and ±100 for the full control effect.

SMILES	ELG1 DNA repair	DT40 TDP1 no CPT	IL-1B inflam inh	TDP1 cell CPT	HT1080 IDH1KD tx	HT1080NT lethal
COc1ccc(Cc2nnc(SCC(=O)c3ccc4c(c3)NC(=O)CO4)o2)cc1	7%	-1%	4	0%	0%	2%
CC1=C(C(=O)Nc2ccc(C)cc2C)C(c2cc(Br)ccc2F)n2ncc(C(=O)Nc3ccc(C)cc3)c2N1 (stereo unspecified)	.	12µM*	.	?	.	.
O=C1C2C3c4ccccc4C(c4ccccc43)C2c2nc3ccccc3n21 (stereo unspecified)	16µM*	4.1µM*	18	4.1µM*	-5%	-18%
CC(C)OC(=O)c1ccc(NC(=O)c2ccco2)cc1	?	23µM*	?	18µM*	-11%	-9%
CN(Cc1ccccc1)C(=O)Nc1c(Cl)cccc1Cl	.	1%	-16	-5%	?	1%
NNc1nccc(Nc2ccccc2C(=O)O)n1	13%	-22%	-67*	-10%	-18%	-11%
C/C=C/c1ccc(OCCOCCOc2cccc3cccnc23)c(OC)c1	-8%	15µM*	0	23µM*	-13%	-12%
Cc1oc2ncn(CC(C)C)c(=O)c2c1C(=O)Nc1cccc(C(F)(F)F)c1	.	-1%	.	-10%	.	.
Cc1ccc(NC(=O)Cn2c(=O)n(Cc3ccc4c(c3)OCO4)c(=O)c3ccccc32)c(C)c1	.	-28%	.	-19%	.	.
N#Cc1nc(-c2ccco2)oc1N1CCN(C(c2ccccc2)c2ccccc2)CC1	-7%	?	-19	?	-2%[9.24 µM]	?
Cc1cc(C)cc(N2C(=O)CC(Sc3nnnn3-c3ccccc3)C2=O)c1 (stereo unspecified)	19%	5.2µM*	-17	2.6µM*	2.5µM*	7.1µM*
N/C(=C\c1ccccc1)c1ccncc1	.	?	.	-2%	.	.
Cc1c(NC(=O)Nc2ccc(Br)cc2F)sc2nc3n(c(=O)c12)CCC(C)CC3 (stereo unspecified)	.	?	.	3.7µM*	.	.
COc1ccc(OCC(=O)N2CCc3ccccc32)c([N+](=O)[O-])c1	.	-18%	-20	-21%	-1%	4%
CCc1cccc(C)c1NC(=O)C1CN(S(=O)(=O)c2ccccc2)CCN1S(=O)(=O)c1ccccc1 (stereo unspecified)	?	?	-29	?	12%	9%
CC(C)(C)C(=O)/C=C1\NC(=O)CS1	-22%	-3%	4	19%	17%	8%
CC(=O)N1CCC2(CCN(Cc3ccncc3)CC2)CC1	.	-4%	.	17%	.	.
O=c1[nH]cc(CCc2ccccc2)c2ncncc12	.	?	.	?	21%	16%
CC1(C(=O)Nc2ccc3[nH]ncc3c2)CCN1C(=O)Cc1ccc(-c2ccccc2)cc1 (stereo unspecified)	.	13µM*	?	16µM*	-22%	?
O=C(N/N=C/c1ccc([N+](=O)[O-])o1)c1cn(-c2ccccc2)nc1-c1ccc(Cl)cc1	?	?	5	?	2%	2%
COC1CCCN(C(=O)c2cccc(OC3CCN(S(C)(=O)=O)CC3)c2)C1 (stereo unspecified)	11%	26%	18	-14%	0%	2%
COc1ccc(NC(=O)C2CCN(c3nc(-c4ccc(OC)cc4)no3)CC2)cc1	3%	?	-4	?	-4%	2%
COc1ccccc1CNC(=O)CCn1c(=O)c2ccccc2n(CC(=O)Nc2ccc(C)cc2C)c1=O	.	-7%	.	1%	.	.
Cc1ccc(C(=O)NCC(=O)N(C)Cc2ccccc2C)s1	.	-3%	-11	2%	9%	18%
CCC(CC)c1nnc(NC(=O)c2ccc3ccccc3n2)s1	?	11µM*	4	?	-23%	-18%
SMILES	ELG1 DNA repair	DT40 TDP1 no CPT	IL-1B inflam inh	TDP1 cell CPT	HT1080 IDH1KD tx	HT1080NT lethal
O=C(CN1CCN(c2ccc(O)cc2)CC1)Nc1ccc2c(c1)OCCCO2	18µM*	?	-5	?	-18%	-3%
COc1cc(/C=C/C(=O)O)cc(S(=O)(=O)Nc2ccc(S(=O)(=O)N3CCCCC3)cc2)c1OC	-1%	1%	15	0%	16%	17%
COc1ccc(NC(=O)c2ccc(NC(=O)CN3CCN(c4ccccc4O)CC3)cc2)cc1	.	18µM*	-19	18µM*	-19%	-14%
CCc1ccc(NC(=O)CCCN2C(=O)C3CC=CCC3C2=O)cc1 (stereo unspecified)	-7%	?	2	-16%	?	-15%
CCCCn1c(CN(Cc2ccccc2)Cc2ccccc2)nc2c1c(=O)n(C)c(=O)n2C	.	18µM*	-1	13µM*	1%	-1%
NCCCC[C@H]1CNC(=S)N1CCCCC1CCCCC1	-5%	7.3µM*	-2	9.2µM*	-15%	-17%
OCCN1CCN(Cc2ccc3c(c2)CN(Cc2cccc4ncccc24)CCO3)CC1	.	?	.	12%[9.04 µM]	.	.
Cn1c(/C=C/c2ccc([N+](=O)[O-])o2)nc2ccccc2c1=O	?	0.26µM*	-98*	0.26µM*	?	?
COCC(C)N1C(=O)Cc2c1nc(N)c1c(N)nc(N3CCN(c4ccccc4F)CC3)c(C#N)c21 (stereo unspecified)	21µM*	26µM*	?	?	-19%	4%
CCOC(=O)C1(Cc2ccccc2)NC(c2ccccc2F)C2C(=O)N(CC)C(=O)C21 (stereo unspecified)	?	7.3µM*	15	23µM*	-6%	-7%
Cc1cc(C)nc(N/N=C/c2ccc(Cl)cc2)n1	0%	-1%	-24	-15%	12%	16%
CCOC(=O)c1c(C)[nH]c(CCC(=O)NCCCN2CCN(c3ccc(F)cc3)CC2)c1C	.	10µM*	.	21µM*	.	.
CCC(CC)C(=O)Nc1ccc(C(=O)Nc2cc(C)on2)cc1	5%	-1%	-16	7%	3%	2%
COC(=O)c1ccccc1NC(=O)COC(=O)Cc1ccc(S(=O)(=O)N2CCOCC2)s1	.	5%	18	-17%	-2%	0%
COc1ccc(OCc2cc(C(=O)NC3Cc4ccccc4C3)no2)c(Cl)c1	-6%	3.7µM*	13	3.3µM*	?	?
